# Data as given in PubChem BioAssay AID1159580 (chemical genetic matrix, 2015).
# Among all 5,500 compounds or so, about 2,000 (36%) were called active. Not shown: some 18% with an inconclusive outcome. This is one part of the list. Unmarked numbers belong to inactive results. Cut-off read from the data, not from the text of the source: active = normalized growth mostly below about 0.91 (no sharp cut-off); inconclusive = no clear call, values can overlap the other calls; inactive = mostly above about 0.92.
# Assay: chemical genetic growth profiling, strain panel (AID 1159580);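 note: tested at 20 µM; growth read once vehicle control cultures reached saturation at 30 °C; 1 = growth at the plate median or of vehicle wells; lower values mean less growth of the strain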
# Settings: S. cerevisiae deletion strains, growth OD
# [1] = locus YHR030C, strain SLT2, active compounds read low
# [2] = locus YHR079C, strain IRE1, active compounds read low
# [3] = locus YJL095W, strain BCK1, active compounds read low
# [4] = locus YJR066W, strain TOR1, active compounds read low
# [5] = locus YLR113W, strain HOG1, active compounds read low
# [6] = locus YNL183C, strain NPR1, active compounds read low
# [7] = locus YOR231W, strain MKK1, active compounds read low
# [8] = locus YPL256C, strain CLN2, active compounds read low
# [9] = locus YDL101C, strain DUN1, active compounds read low
# [10] = locus YAL013W, strain DEP1, active compounds read low
# [11] = locus YBR229C, strain ROT2, active compounds read low
# [12] = locus YDL134C, strain PPH21, active compounds read low
# [13] = locus YDR150W, strain NUM1, active compounds read low
# [14] = locus YEL061C, strain CIN8, active compounds read low
# [15] = locus YGR078C, strain PAC10, active compounds read low
# [16] = locus YHR087W, strain rtc3, active compounds read low
# [17] = locus YJR043C, strain POL32, active compounds read low
# [18] = locus YJR075W, strain HOC1, active compounds read low
# [19] = locus YLR039C, strain RIC1, active compounds read low
# [20] = locus YLR058C, strain SHM2 (second series), active compounds read low
# [21] = locus YLR085C, strain ARP6, active compounds read low
# [22] = locus YLR262C, strain YPT6, active compounds read low
# [23] = locus YML094W, strain GIM5, active compounds read low
# [24] = locus YMR219W, strain ESC1, active compounds read low
# [25] = locus YNL153C, strain GIM3, active compounds read low
# [26] = locus YNL298W, strain CLA4 (second series), active compounds read low
# [27] = locus YNL322C, strain KRE1, active compounds read low
# [28] = locus YNR030W, strain Alg12, active compounds read low
# [29] = locus YOL006C, strain TOP1, active compounds read low
# [30] = locus YPL055C, strain LGE1, active compounds read low
# [31] = locus YPL241C, strain CIN2, active compounds read low
# [32] = locus YPR135W, strain CTF4, active compounds read low
structure (smiles),measurement,setting,value
OC[C@H]1O[C@H](OC[C@H]2O[C@@H](O)[C@H](O)[C@@H](O)[C@@H]2O)[C@H](O)[C@@H](O)[C@H]1O,normalized growth,[1],1.05
same,normalized growth,[2],1.03
same,normalized growth,[3],1.05
same,normalized growth,[4],0.982
same,normalized growth,[5],1.01
same,normalized growth,[6],0.997
same,normalized growth,[7],1.04
same,normalized growth,[8],1.06
N#CC(C#N)=C/C=C(/Sc1nc2ccccc2s1)c1ccc(Br)cc1,normalized growth,"locus YAR019C, strain CDC15, active compounds read low",0.148 (active)
same,normalized growth,"locus YBL105C, strain PKC1, active compounds read low",0.157 (active)
same,normalized growth,"locus YBR135W, strain CKS1, active compounds read low",0.189 (active)
same,normalized growth,"locus YBR136W, strain MEC1, active compounds read low",0.206 (active)
same,normalized growth,"locus YBR160W, strain CDC28, active compounds read low",0.22 (active)
same,normalized growth,"locus YDL017W, strain CDC7, active compounds read low",0.207 (active)
same,normalized growth,"locus YDL028C, strain MPS1, active compounds read low",0.28 (active)
same,normalized growth,[9],0.338 (active)
same,normalized growth,"locus YDL108W, strain KIN28, active compounds read low",0.289 (active)
same,normalized growth,"locus YDL132W, strain cdc53, active compounds read low",0.299 (active)
same,normalized growth,"locus YDL214C, strain PRR2, active compounds read low",0.144 (active)
same,normalized growth,"locus YDR052C, strain DBF4, active compounds read low",0.695 (active)
same,normalized growth,"locus YDR054C, strain cdc34, active compounds read low",0.145 (active)
same,normalized growth,"locus YDR226W, strain ADK1, active compounds read low",0.28 (active)
same,normalized growth,"locus YDR477W, strain SNF1, active compounds read low",0.144 (active)
same,normalized growth,"locus YER123W, strain YCK3, active compounds read low",0.217 (active)
same,normalized growth,"locus YER133W, strain GLC7, active compounds read low",0.168 (active)
same,normalized growth,"locus YFL009W, strain cdc4, active compounds read low",0.317 (active)
same,normalized growth,"locus YFL029C, strain CAK1, active compounds read low",0.153 (active)
same,normalized growth,"locus YFR003C, strain YPI1, active compounds read low",0.253 (active)
same,normalized growth,"locus YFR019W, strain FAB1, active compounds read low",0.146 (active)
same,normalized growth,"locus YFR028C, strain CDC14, active compounds read low",0.187 (active)
same,normalized growth,"locus YGR040W, strain KSS1, active compounds read low",0.156 (active)
same,normalized growth,"locus YGR052W, strain FMP48, active compounds read low",0.167 (active)
same,normalized growth,"locus YGR092W, strain DBF2, active compounds read low",0.155 (active)
same,normalized growth,[1],0.124 (active)
same,normalized growth,[2],0.17 (active)
same,normalized growth,"locus YHR082C, strain KSP1, active compounds read low",0.163 (active)
same,normalized growth,"locus YHR205W, strain SCH9, active compounds read low",0.0272 (active)
same,normalized growth,"locus YIL147C, strain SLN1, active compounds read low",0.215 (active)
same,normalized growth,[3],0.116 (active)
same,normalized growth,"locus YJL128C, strain PBS2, active compounds read low",0.391 (active)
same,normalized growth,"locus YJL157C, strain FAR1, active compounds read low",0.118 (active)
same,normalized growth,"locus YJR016C, strain ILV3, active compounds read low",0.176 (active)
same,normalized growth,"locus YJR066W, strain TOR1 (second series), active compounds read low",0.114 (active)
same,normalized growth,[4],0.156 (active)
same,normalized growth,"locus YKL048C, strain ELM1, active compounds read low",0.322 (active)
same,normalized growth,"locus YKL067W, strain YNK1, active compounds read low",0.137 (active)
same,normalized growth,"locus YKL101W, strain HSL1, active compounds read low",0.175 (active)
same,normalized growth,"locus YKL193C, strain SDS22, active compounds read low",0.155 (active)
same,normalized growth,"locus YKL203C, strain TOR2, active compounds read low",0.158 (active)
same,normalized growth,[5],0.218 (active)
same,normalized growth,"locus YLR133W, strain CKI1, active compounds read low",0.149 (active)
same,normalized growth,"locus YLR403W, strain SFP1, active compounds read low",0.0212 (active)
same,normalized growth,"locus YML070W, strain DAK1, active compounds read low",0.172 (active)
same,normalized growth,"locus YMR001C, strain CDC5, active compounds read low",0.126 (active)
same,normalized growth,"locus YMR205C, strain PFK2 (second series), active compounds read low",0.138 (active)
same,normalized growth,"locus YMR277W, strain FCP1, active compounds read low",0.144 (active)
same,normalized growth,"locus YNL006W, strain LST8, active compounds read low",0.13 (active)
same,normalized growth,"locus YNL020C, strain ARK1, active compounds read low",0.142 (active)
same,normalized growth,"locus YNL161W, strain CBK1, active compounds read low",0.164 (active)
same,normalized growth,[6],0.153 (active)
same,normalized growth,"locus YNL207W, strain RIO2, active compounds read low",0.21 (active)
same,normalized growth,"locus YNL222W, strain SSU72, active compounds read low",0.177 (active)
same,normalized growth,"locus YNL307C, strain MCK1 (second series), active compounds read low",0.137 (active)
same,normalized growth,"locus YOL078W, strain AVO1, active compounds read low",0.154 (active)
same,normalized growth,"locus YOL136C, strain PFK27, active compounds read low",0.161 (active)
same,normalized growth,"locus YOR061W, strain CKA2, active compounds read low",0.174 (active)
same,normalized growth,"locus YOR119C, strain RIO1, active compounds read low",0.155 (active)
same,normalized growth,[7],0.171 (active)
same,normalized growth,"locus YOR329C, strain SCD5, active compounds read low",0.164 (active)
same,normalized growth,"locus YPL031C, strain PHO85, active compounds read low",0.135 (active)
same,normalized growth,"locus YPL153C, strain RAD53, active compounds read low",0.133 (active)
same,normalized growth,"locus YPL204W, strain HRR25, active compounds read low",0.142 (active)
same,normalized growth,"locus YPL209C, strain IPL1, active compounds read low",0.159 (active)
same,normalized growth,[8],0.216 (active)
same,normalized growth,"locus YPR025C, strain CCL1, active compounds read low",0.181 (active)
same,normalized growth,"strain NNK1, active compounds read low",0.304 (active)
same,normalized growth,"strain TSCII, active compounds read low",0.157 (active)
CC(C)(O/N=C(/C(=O)N[C@@H]1C(=O)N2C(C(=O)[O-])=C(C[n+]3ccccc3)CSC12)c1csc(N)n1)C(=O)O (some centres undefined),normalized growth,[1],1.02
same,normalized growth,[2],1.02
same,normalized growth,[3],1.01
same,normalized growth,[4],0.95
same,normalized growth,[5],1.05
same,normalized growth,[6],0.962
same,normalized growth,[7],1.02
same,normalized growth,[8],1.03
COc1cc(C2N=C(c3ccc(Cl)cc3)SC(c3ccc(Cl)cc3)=N2)cc(OC)c1OC,normalized growth,[10],1
same,normalized growth,[11],1.01
same,normalized growth,[9],1.02
same,normalized growth,[12],1.03
same,normalized growth,[13],1.02
same,normalized growth,[14],0.997
same,normalized growth,[15],1.01
same,normalized growth,[1],0.991
same,normalized growth,[16],1.02
same,normalized growth,[17],1.03
same,normalized growth,[18],0.991
same,normalized growth,[19],1.02
same,normalized growth,[20],1.04
same,normalized growth,[21],1
same,normalized growth,[22],1.03
same,normalized growth,[23],1
same,normalized growth,[24],1
same,normalized growth,"locus YMR263W, strain SAP30, active compounds read low",0.949
same,normalized growth,[25],1.01
same,normalized growth,[26],1.02
same,normalized growth,[27],1
same,normalized growth,[28],1.03
same,normalized growth,[29],0.891
same,normalized growth,[30],0.974
same,normalized growth,[31],1.01
same,normalized growth,[32],1.09
COc1ccc(-c2c(C)nc3ccc(Cl)cc3c2-c2ccccc2)cc1OC,normalized growth,[10],0.91 (active)
same,normalized growth,[11],0.937
same,normalized growth,[9],0.945
same,normalized growth,[12],0.914 (active)
same,normalized growth,[13],0.861
same,normalized growth,[14],0.949
same,normalized growth,[15],0.935
same,normalized growth,[1],0.759
same,normalized growth,[16],0.913
same,normalized growth,[17],0.977
same,normalized growth,[18],0.819 (active)
same,normalized growth,"locus YKL190W, strain CNB1, active compounds read low",0.98
same,normalized growth,[19],0.821
same,normalized growth,[20],0.986
same,normalized growth,[21],0.785
same,normalized growth,[22],0.948
same,normalized growth,[23],0.933
same,normalized growth,[24],0.947
same,normalized growth,"locus YMR307W, strain GAS1, active compounds read low",0.546 (active)
same,normalized growth,"locus YNL128W, strain TEP1, active compounds read low",1.01
same,normalized growth,[25],0.972
same,normalized growth,[26],1
same,normalized growth,[27],0.98
same,normalized growth,[28],0.889
same,normalized growth,[29],0.817
same,normalized growth,[30],0.798
same,normalized growth,[31],0.85 (active)
same,normalized growth,[32],0.754
